The record followed here is PMC4336329 (PLoS ONE, 2015).

The structures appear in SMILES notation. Out of some 310,000 compounds screened, about 14,000 (4.5%) showed an effect of 50% or more. Effects have a minus sign here. This excerpt belongs to a sample that is enriched for strong results.
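Also: peak tail current of the secondary pulse compared with the same well before compound.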

In the assay the target is human ether-à-go-go-related gene (hERG) potassium channel (human, UniProt Q12809). Kind of assay: primary screen, population patch clamp on CHO cells stably expressing hERG; higher = less effect of the substance.
Sequence of human ether-à-go-go-related gene (hERG) potassium channel (Q12809 whole entry, looked up): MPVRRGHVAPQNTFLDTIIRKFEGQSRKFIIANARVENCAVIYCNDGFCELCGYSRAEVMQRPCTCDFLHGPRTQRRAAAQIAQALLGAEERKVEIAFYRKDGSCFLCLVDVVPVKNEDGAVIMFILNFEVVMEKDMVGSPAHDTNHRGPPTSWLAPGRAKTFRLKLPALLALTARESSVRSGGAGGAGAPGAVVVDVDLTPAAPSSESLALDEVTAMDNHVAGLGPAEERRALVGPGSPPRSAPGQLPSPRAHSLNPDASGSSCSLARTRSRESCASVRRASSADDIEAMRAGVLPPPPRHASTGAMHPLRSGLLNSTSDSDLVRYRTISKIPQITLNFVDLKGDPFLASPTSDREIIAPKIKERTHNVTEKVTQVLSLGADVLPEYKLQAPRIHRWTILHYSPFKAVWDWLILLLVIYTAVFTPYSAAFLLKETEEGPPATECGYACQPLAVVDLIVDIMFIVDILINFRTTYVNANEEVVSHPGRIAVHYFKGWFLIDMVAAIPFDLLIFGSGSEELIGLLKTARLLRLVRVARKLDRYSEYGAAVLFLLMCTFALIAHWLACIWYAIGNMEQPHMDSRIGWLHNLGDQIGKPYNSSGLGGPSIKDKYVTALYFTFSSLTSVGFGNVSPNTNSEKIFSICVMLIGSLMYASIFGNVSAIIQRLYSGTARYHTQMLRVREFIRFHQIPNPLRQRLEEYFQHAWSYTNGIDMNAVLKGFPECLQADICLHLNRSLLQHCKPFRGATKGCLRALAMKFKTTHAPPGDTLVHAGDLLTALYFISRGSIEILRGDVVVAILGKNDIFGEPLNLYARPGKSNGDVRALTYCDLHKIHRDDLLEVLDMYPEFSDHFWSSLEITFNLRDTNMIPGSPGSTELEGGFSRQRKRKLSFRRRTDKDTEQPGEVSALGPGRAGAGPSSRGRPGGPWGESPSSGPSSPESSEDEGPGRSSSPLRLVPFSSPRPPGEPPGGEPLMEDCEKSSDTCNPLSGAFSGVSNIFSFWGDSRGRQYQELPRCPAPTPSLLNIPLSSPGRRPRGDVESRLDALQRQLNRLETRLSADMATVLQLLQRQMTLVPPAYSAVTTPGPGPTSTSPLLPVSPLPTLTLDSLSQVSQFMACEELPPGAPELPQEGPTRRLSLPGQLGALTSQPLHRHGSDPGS
Take `O=S(=O)(Nc1cccnc1)c1cccc(C(F)(F)F)c1`: the “hERG current change (%, negative = inhibition) at 10uM” value is recorded as -2.26%. Consider `O=C(CSc1nc(=O)n2ccccc2n1)N1CCCc2ccccc21`, for which the “hERG current change (%, negative = inhibition) at 10uM” value is -16.8%.

For the compound `Nc1c(C(=O)O)cnc2nc(N3CCOCC3)nn12`, the “hERG current change (%, negative = inhibition) at 10uM” value is reported as 21.7%.

For `N=c1c(C(=O)NCc2ccco2)cc2c(=O)n3ccccc3nc2n1Cc1ccccc1`, the “hERG current change (%, negative = inhibition) at 10uM” value is recorded as -79.3%. On to `O=C(NN1C(=O)CSC1=S)C(=O)NN1C(=O)CSC1=S`, for which the “hERG current change (%, negative = inhibition) at 10uM” value came out at 25.3%. The same measure for `C=C(C)Cn1c(-c2ccc(OC)cc2)nc2ccccc21`: -23.4%.

On to `C=CCNC(=O)C1CCN(S(=O)(=O)c2ccc(Br)cc2)CC1`, for which the “hERG current change (%, negative = inhibition) at 10uM” value is reported as -58.7%. The same measure for `CCc1ccc(OCC2c3cc(OC)c(OC)cc3CCN2C(C)=O)cc1` (stereo not shown): -11.5%. As for `N=c1c(S(=O)(=O)c2ccccc2)cc2c(=O)n3ccccc3nc2n1Cc1cccnc1`, the “hERG current change (%, negative = inhibition) at 10uM” value is listed as -59.2%. As for `CCc1nc(C)ccc1OCC(=O)NCCCN(C)C.O=C(O)C(=O)O`, the “hERG current change (%, negative = inhibition) at 10uM” value turned out to be 4.48%. In the case of `CN1CCN(CC(=O)Nc2ccc([N+](=O)[O-])cc2C(=O)c2ccccc2)CC1`, the “hERG current change (%, negative = inhibition) at 10uM” value was -84.6%.

On to `COc1cc2c(cc1OC)CN(Cc1ccc(OC)c(C)c1OC)CC2`, for which the “hERG current change (%, negative = inhibition) at 10uM” value came out at -43.6%. In the case of `C=CCn1c(SCC(=O)N2CCOCC2)nc2c([nH]c3ccccc32)c1=O`, the “hERG current change (%, negative = inhibition) at 10uM” value is listed as -52.9%. The same measure for `COc1ccccc1CN1CCN(S(=O)(=O)c2ccc(C)cc2)CC1`: -19%. The figure for `COc1ccc(S(=O)(=O)N2CCCCC2)cc1NC(=O)c1ccc([N+](=O)[O-])o1` is -2.81%; for `C[NH+](C)CC(C)(C)CNS(=O)(=O)c1ccc(Cl)c(Cl)c1.[Cl-]` it is 4.29%; for `Cc1ccc(C(=O)NCC2CCCN2S(=O)(=O)c2ccc(C)cc2)cc1` (stereo not shown) it is -33.8%. The figure for `O=C(c1cn(-c2ccccc2)nc1-c1ccc(F)cc1)N1CCCCC1` is -10.6%. With `COc1ccc(C2C(C(=O)N3CCN(c4ccccn4)CC3)CCC(=O)N2c2cc(OC)c(OC)c(OC)c2)cc1` (stereo not shown), the “hERG current change (%, negative = inhibition) at 10uM” value is given as 9.77%. Turning to `Cc1ccc(NC(=O)N2C(=O)C3(OCCO3)c3ccccc32)cc1`, the “hERG current change (%, negative = inhibition) at 10uM” value was 18.2%. The figure for `CCC1(CC)NC(=O)N(CC(=O)OC(C)C(=O)Nc2ccccc2OC)C1=O` (stereo not shown) is 32.3%.

Take `O=c1c(-c2ccc(O)cc2O)coc2cc(O)cc(O)c12`: the “hERG current change (%, negative = inhibition) at 10uM” value is on record as -4.59%. The figure for `CCOc1ccc(C2NCCc3cc(OC)c(OC)cc32)cc1OC` (stereo not shown) is 12.3%; for `COc1ccc(CCN2CC(C(=O)NCCCn3nc(C)cc3C)CCC2=O)cc1` (stereo not shown) it is -23.3%; for `O=c1[nH]c2ccccc2nc1/C=C(\O)c1cccs1` it is 19.5%.

As to `CN(C)C(CNC(=O)c1cc(S(=O)(=O)N(C)c2ccccc2)ccc1Cl)c1ccccc1` (stereo not shown), the “hERG current change (%, negative = inhibition) at 10uM” value is given as -39.6%. The figure for `CCOC(=O)C1(Cc2cccc(OC)c2)CCCN(Cc2cc(OC)c(O)c(OC)c2)C1` (stereo not shown) is -33.7%; for `N#CCCn1cc(C(=O)Nc2ccccc2Cl)c(-c2ccc([N+](=O)[O-])cc2)n1` it is -64.4%. As for `Cc1ccc(/C=N/n2c(COc3ccccc3)n[nH]c2=S)s1`, the “hERG current change (%, negative = inhibition) at 10uM” value is listed as 14.6%. The figure for `CCCCS(=O)(=O)Nc1ccc(Cc2ccncc2)cc1` is -50.2%; for `CC(C)NC(=O)N1CCN(c2ccncc2S(=O)(=O)N2CCCCC2)CC1` it is 5.19%; for `CC(c1nc2ccccc2c(=O)[nH]1)N1CCCN(S(=O)(=O)c2ccc(F)cc2)CC1` (stereo not shown) it is -59.1%. `CC(C)(C)C1c2[nH]c3ccccc3c2CCN1CCCn1cccn1` (stereo not shown): the “hERG current change (%, negative = inhibition) at 10uM” value is recorded as -19.5%. The figure for `CCCCCCC(=O)Nc1c2c(nc3ccccc13)N(C)CC2` is -68%. For the compound `O=C(OCC(O)CN1CCCCC1)C12CC3CC(CC(C3)C1)C2` (stereo not shown), the “hERG current change (%, negative = inhibition) at 10uM” value turned out to be -16.3%. The same measure for `CCOC(=O)N1CCN(Cc2nc(-c3ccc(OC)cc3)no2)CC1`: -4.74%; for `CN(CC(=O)Nc1ccc(F)c(F)c1F)C(=O)C1CSC2(C)CCC(=O)N12` (stereo not shown): -5.92%; for `CCOc1cccc(CN2CCN(Cc3ccc(C)o3)C(CCO)C2)c1O` (stereo not shown): -13.1%. Consider `COc1ccccc1C(=O)NCC(=O)N=Nc1c(O)n(C(C)C)c2ccccc12`, for which the “hERG current change (%, negative = inhibition) at 10uM” value is -7.32%. The figure for `CCOC(=O)C1CCN(S(=O)(=O)c2ccc3c4c2CC(=O)N4CC(C)S3)CC1` (stereo not shown) is -57.1%; for `CSc1ccccc1OC1CCN(Cc2ccccc2)CC1.Cl` it is -24.3%; for `CCOCCCn1c(=N)c(S(=O)(=O)c2ccc(C)cc2)cc2c(=O)n3cc(C)ccc3nc21` it is 11.6%. The same measure for `O=c1[nH]c(C2CCN(S(=O)(=O)c3ccc(S(=O)(=O)NC4CC4)cc3)CC2)nc2c1nnn2Cc1ccc(F)cc1`: 3.81%; for `Cl.N=C(N)SCc1ccc(O)c([N+](=O)[O-])c1`: -0.169%; for `COc1cccc(N2C(=O)CC(N3CCN(c4ccc([N+](=O)[O-])cc4)CC3)C2=O)c1` (stereo not shown): -52.1%. As for `COc1ccc(CC(=O)NC(C)CCc2ccccc2)cc1` (stereo not shown), the “hERG current change (%, negative = inhibition) at 10uM” value came to 5.43%. The figure for `COC(=O)CN1C(=O)COc2ccc(S(=O)(=O)N3CCCCCC3)cc21` is -7.44%; for `C/C(=C\C(=O)c1cccnc1)Nc1ccc(C)c(C)c1` it is -20%.

`COc1cc(-c2noc(C)c2C#Cc2ccsc2)cc(OC)c1OC`: the “hERG current change (%, negative = inhibition) at 10uM” value amounted to 10.8%. The same measure for `CN(CCNC(=O)C1CCN(S(=O)(=O)c2cnc[nH]2)CC1)Cc1ccccc1`: 12.6%; for `COCCNC(=O)C(=O)N/N=C(\C)CC(=O)Nc1cccnc1`: 8.89%. With `Cc1ccnc(NC(=O)c2ccc(S(=O)(=O)N3CCCCC3)cc2)c1`, the “hERG current change (%, negative = inhibition) at 10uM” value is listed as -17.9%. `Cc1sc2ncnc(Sc3nc4ccccc4s3)c2c1C`: the “hERG current change (%, negative = inhibition) at 10uM” value is 5.53%. The figure for `COc1ccc(-n2cnnc2SCC(=O)NC2CCS(=O)(=O)C2)cc1` (stereo not shown) is 8.52%; for `O=C(CCNC(=O)c1ccc(Br)cc1)Nc1cccc(S(=O)(=O)N2CCCCCC2)c1` it is -34.1%.

Take `C/C(=N\NC(N)=S)c1cccnc1`: the “hERG current change (%, negative = inhibition) at 10uM” value is listed as 2.44%. As to `c1ccc(CNc2ncnc3c2cnn3Cc2ccccc2)cc1`, the “hERG current change (%, negative = inhibition) at 10uM” value was -22%. The same measure for `CCCCNC(=S)N(C)/N=C/c1ccc(OCC(=O)Nc2ccc(OC)cc2)c(OC)c1`: -4.23%; for `COc1cccc(C(=O)NCC(c2ccco2)N2CCc3ccccc3C2)c1` (stereo not shown): -17%. The same measure for `Cc1cccc(NC(=O)CSc2nc3ccccc3o2)c1`: 3.5%; for `Cc1c(Cl)cccc1NC(=O)NN1CCN(C)CC1`: -0.937%. The same measure for `N#Cc1c(N)nc2c(c1N)CC(CO)O2` (stereo not shown): 22.6%.

As to `COc1ccc(C(=O)N=C2SC3CS(=O)(=O)CC3N2Cc2ccccc2)cc1OC` (stereo not shown), the “hERG current change (%, negative = inhibition) at 10uM” value is 13.3%.

For the compound `Cc1ccc(-c2nc3c(=O)n(C)c4ccccc4c3o2)cc1`, the “hERG current change (%, negative = inhibition) at 10uM” value is on record as 22.3%. For the compound `COc1cc(OC)c(OC)cc1CNCCc1ccc2c(c1)OCO2.O=C(O)C(=O)O`, the “hERG current change (%, negative = inhibition) at 10uM” value is given as -8.77%. The figure for `CCCCn1c(N)c(N(CC(C)C)C(=O)C2CC(=O)N(c3ccc(CC)cc3)C2)c(=O)[nH]c1=O` (stereo not shown) is 18.8%; for `CC(C)CCNC(=O)c1ccc(Cl)c(N)c1` it is 18.9%; for `COc1ccc(CCNCC2C(Oc3ccc(Cl)cc3)C(=O)N2c2ccccc2C)cc1OC.Cl` (stereo not shown) it is -41%.

As for `CC1(c2nnc(Cc3ccccc3)o2)CC(c2ccc(C#N)cc2)=NO1` (stereo not shown), the “hERG current change (%, negative = inhibition) at 10uM” value is -62.3%. The same measure for `COc1ccc2cc3cc(C(=O)NCCCN4CCC(C)CC4)oc3nc2c1`: -58.5%. The same measure for `COc1cccc(NC(=O)CSc2nnc3c(n2)[nH]c2ccc(C)cc23)c1`: 8.36%. The same measure for `CN1CCN(C(=O)CCCOc2cc(=O)n(C)c3ccccc23)CC1`: 0.874%.

Take `CCCN1C2CCCC1CC(NC(=O)c1ccc(OC)cc1)C2` (stereo not shown): the “hERG current change (%, negative = inhibition) at 10uM” value is on record as -30.1%.

For `COc1ccc(-c2csc(NC(=O)CSc3nc(C)nc4sc(C(=O)O)c(C)c34)n2)cc1`, the “hERG current change (%, negative = inhibition) at 10uM” value is 11.9%. The same measure for `COc1ccc(-n2cc(CNC(C)c3ccncn3)c(-c3cccc(F)c3)n2)cc1` (stereo not shown): -59.4%; for `COc1ccccc1CN1CCCC(C(=O)c2ccccc2OC)C1` (stereo not shown): -47.2%; for `O=C(N/N=C/c1ccncc1)c1ccc(NS(=O)(=O)c2cccs2)cc1`: 8.88%. With `CCCN1CCN(CCCNC(=O)Cn2nc(-c3ccc(C)cc3)ccc2=O)CC1`, the “hERG current change (%, negative = inhibition) at 10uM” value is reported as -24.6%. The figure for `Cc1ccc(NC(=O)C2CCCN(c3ncccn3)C2)cc1F` (stereo not shown) is -0.00042%.

As for `CCCCN(CC)c1nc(N)c(C#N)c(CC#N)c1C#N`, the “hERG current change (%, negative = inhibition) at 10uM” value was -24.9%. Consider `CN1CCN(c2ccc([N+](=O)[O-])c(NCC3CCCO3)c2)CC1.Cl` (stereo not shown), for which the “hERG current change (%, negative = inhibition) at 10uM” value was -41.4%.

In the case of `O=C(/C=C/c1ccccc1)N1CCN(c2ccccn2)CC1`, the “hERG current change (%, negative = inhibition) at 10uM” value is listed as -42.8%.

On to `Cn1c(=O)cc(OCC(=O)N2CCN(C3CCCCC3)CC2)c2ccccc21`, for which the “hERG current change (%, negative = inhibition) at 10uM” value is -18.6%. The same measure for `CC(C)(C)c1ccc(C(=O)C2CCCN(C3CCC3)C2)cc1` (stereo not shown): -18.4%. For `O=C(c1ccc(C(F)(F)F)cc1)C1CCCN(Cc2cccn2-c2ncccn2)C1` (stereo not shown), the “hERG current change (%, negative = inhibition) at 10uM” value was -80.3%. In the case of `O=C(c1ccc(F)cc1)N1CCN(c2ccc([N+](=O)[O-])c(N3CCOCC3)c2)CC1`, the “hERG current change (%, negative = inhibition) at 10uM” value is -58.3%.

With `O=C(N/N=C\c1cn[nH]c1-c1ccccc1)c1cccnc1`, the “hERG current change (%, negative = inhibition) at 10uM” value came out at -1.27%. For the compound `COc1ccc(C(c2nnnn2Cc2ccccc2)N2CCN(C(=O)c3ccco3)CC2)cc1` (stereo not shown), the “hERG current change (%, negative = inhibition) at 10uM” value is given as -60.6%.

For `CCOC(=O)N1CCN(C(=O)c2ccc3nc4ccc(Cl)cc4c(=O)n3c2)CC1`, the “hERG current change (%, negative = inhibition) at 10uM” value is reported as -45.9%. The same measure for `Cc1cccc(NC(=O)c2ccc(Cl)c(S(=O)(=O)N3CCCCC3)c2)n1`: -71.3%; for `CCn1c(=O)cc(OCC(=O)NCCCN2CCN(c3cccc(Cl)c3)CC2)c2ccccc21`: -61.1%.
